{
  "source": "paper PMC4336329",
  "about": "(PLoS ONE, 2015)",
  "note": "Out of some 310,000 compounds screened, about 14,000 (4.5%) showed an effect of 50% or more. Effects have a minus sign here. This excerpt belongs to a sample that is enriched for strong results.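 Note: peak tail current of the secondary pulse compared with the same well before compound.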",
  "data": [
    {"biological_target": "human ether-à-go-go-related gene (hERG) potassium channel (human, UniProt Q12809)", "sequence (Q12809 whole entry, looked up)": "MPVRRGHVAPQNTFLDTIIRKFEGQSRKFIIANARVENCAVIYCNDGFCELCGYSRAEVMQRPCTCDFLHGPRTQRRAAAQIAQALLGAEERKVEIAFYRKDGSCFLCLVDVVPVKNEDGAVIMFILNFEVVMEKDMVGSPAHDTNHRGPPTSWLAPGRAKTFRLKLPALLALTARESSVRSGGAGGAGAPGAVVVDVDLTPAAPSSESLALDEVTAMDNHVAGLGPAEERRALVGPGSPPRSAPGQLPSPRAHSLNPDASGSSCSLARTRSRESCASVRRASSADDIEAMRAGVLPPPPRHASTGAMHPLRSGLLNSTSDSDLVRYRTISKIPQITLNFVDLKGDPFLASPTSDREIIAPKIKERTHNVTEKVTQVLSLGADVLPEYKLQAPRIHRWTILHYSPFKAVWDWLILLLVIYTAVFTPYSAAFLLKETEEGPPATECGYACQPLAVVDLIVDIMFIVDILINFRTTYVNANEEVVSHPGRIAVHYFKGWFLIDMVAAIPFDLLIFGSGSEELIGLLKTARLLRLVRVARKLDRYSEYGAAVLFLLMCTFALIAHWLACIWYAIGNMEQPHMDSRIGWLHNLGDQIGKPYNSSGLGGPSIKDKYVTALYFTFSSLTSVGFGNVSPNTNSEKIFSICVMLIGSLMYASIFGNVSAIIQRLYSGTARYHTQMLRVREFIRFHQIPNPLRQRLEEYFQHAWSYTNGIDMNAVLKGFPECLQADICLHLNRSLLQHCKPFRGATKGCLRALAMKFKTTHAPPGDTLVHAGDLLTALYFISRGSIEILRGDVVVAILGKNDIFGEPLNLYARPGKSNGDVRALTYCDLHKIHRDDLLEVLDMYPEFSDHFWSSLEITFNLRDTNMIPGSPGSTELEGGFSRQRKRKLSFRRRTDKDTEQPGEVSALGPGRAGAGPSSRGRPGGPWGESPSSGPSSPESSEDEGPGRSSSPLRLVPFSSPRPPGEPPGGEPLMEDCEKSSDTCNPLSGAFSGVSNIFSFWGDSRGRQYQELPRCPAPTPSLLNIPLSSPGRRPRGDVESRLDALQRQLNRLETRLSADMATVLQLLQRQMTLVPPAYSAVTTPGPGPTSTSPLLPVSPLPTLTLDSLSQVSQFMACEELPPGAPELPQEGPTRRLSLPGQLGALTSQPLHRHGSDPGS", "assay": "primary screen, population patch clamp on CHO cells stably expressing hERG; higher = less effect of the substance", "units": {"hERG current change (%, negative = inhibition) at 10uM": "%"}, "values": [
      {"smiles": "CN(C)S(=O)(=O)c1ccc(N/C=C(\\[N+](=O)[O-])S(=O)(=O)c2ccccc2)cc1", "hERG current change (%, negative = inhibition) at 10uM": 15.2},
      {"smiles": "CCCn1cc(CN2CCCC(C(=O)c3cccc(OC(C)C)c3)C2)c(C)n1", "note": "(stereo not shown)", "hERG current change (%, negative = inhibition) at 10uM": -35.5},
      {"smiles": "Cc1ccc(NC(=O)CN2CCOCC2)c(Br)c1", "hERG current change (%, negative = inhibition) at 10uM": -9.76},
      {"smiles": "CC1CCc2nc(NC(=O)CN3CCN(c4ccccc4)CC3)sc2C1", "note": "(stereo not shown)", "hERG current change (%, negative = inhibition) at 10uM": -6.29},
      {"smiles": "CN(C)S(=O)(=O)c1ccc(Cl)c(NC(=O)COC(=O)CN2C(=O)C3CCCCC3C2=O)c1", "note": "(stereo not shown)", "hERG current change (%, negative = inhibition) at 10uM": 6.74},
      {"smiles": "COc1cc(C(=O)N2CCC(n3cnc4cc(F)ccc43)CC2)cc(OC)c1OC", "hERG current change (%, negative = inhibition) at 10uM": -56.9},
      {"smiles": "CCn1c(SCc2cccc(C)c2)nnc1-c1ccc(C)cc1", "hERG current change (%, negative = inhibition) at 10uM": -63.7},
      {"smiles": "CCCCc1cc(=O)oc2cc(OCC(=O)N3CCc4ccccc43)ccc12", "hERG current change (%, negative = inhibition) at 10uM": 6.81},
      {"smiles": "COc1ccc(C(=O)c2coc3ccc(O)c(CN4CCOCC4)c23)cc1", "hERG current change (%, negative = inhibition) at 10uM": -51.2},
      {"smiles": "Cc1ccc(CN2Cc3cccc4c3[C@@H](CC2=O)[C@H](O)[C@H](O)C4)cc1", "hERG current change (%, negative = inhibition) at 10uM": 19.6},
      {"smiles": "Cc1ccc(Cn2nnc3c(=O)[nH]c(C4CCCN(S(=O)(=O)c5ccccc5F)C4)nc32)cc1", "note": "(stereo not shown)", "hERG current change (%, negative = inhibition) at 10uM": 12.2},
      {"smiles": "O=C(NCc1ccc2c(c1)OCO2)c1ccc(Br)cc1", "hERG current change (%, negative = inhibition) at 10uM": -19.8},
      {"smiles": "CC(C)NC(=O)NC(=O)CSc1ncccn1", "hERG current change (%, negative = inhibition) at 10uM": 15.7},
      {"smiles": "CCCCNC(=O)/C(=C\\c1ccc([N+](=O)[O-])o1)NC(=O)c1ccccc1", "hERG current change (%, negative = inhibition) at 10uM": -39.8},
      {"smiles": "O=c1ccnc(SCCc2ccc([N+](=O)[O-])cc2)[nH]1", "hERG current change (%, negative = inhibition) at 10uM": -34},
      {"smiles": "CS(=O)(=O)N1CCN(C(=O)c2cc(-c3ccccc3)nc3ccccc23)CC1", "hERG current change (%, negative = inhibition) at 10uM": -30.8},
      {"smiles": "COc1ccc(/C=C/CN2CCC(CO)(Cc3ccccc3Cl)CC2)cc1", "hERG current change (%, negative = inhibition) at 10uM": -79.6},
      {"smiles": "Cc1cc(Nc2ccccc2)c2c([N+](=O)[O-])ccc(C)c2n1", "hERG current change (%, negative = inhibition) at 10uM": -24.7},
      {"smiles": "O=C(CCn1c(=O)oc2ccc(Cl)cc21)N1CCN(c2ccccc2)CC1", "hERG current change (%, negative = inhibition) at 10uM": -33.8},
      {"smiles": "COc1ccc(F)c(CN2CCN(CCc3ccccc3)C(CCO)C2)c1", "note": "(stereo not shown)", "hERG current change (%, negative = inhibition) at 10uM": -55.9},
      {"smiles": "CN(Cc1ccc(F)cc1)Cc1nc(-c2cnccn2)no1", "hERG current change (%, negative = inhibition) at 10uM": 13.7},
      {"smiles": "O=C(COc1ccc(-c2nnco2)cc1)NCc1ccccc1Cl", "hERG current change (%, negative = inhibition) at 10uM": -6.27},
      {"smiles": "CCCn1c(N)c(C(=O)COC(=O)c2c(C)noc2C)c(=O)n(C)c1=O", "hERG current change (%, negative = inhibition) at 10uM": -21},
      {"smiles": "C#Cc1cccc(C(=O)N2CCCC(C(=O)c3ccc(OC)cc3C)C2)c1", "note": "(stereo not shown)", "hERG current change (%, negative = inhibition) at 10uM": -6.8},
      {"smiles": "CN(C)CCOC(=O)c1sc2ccccc2c1Cl.Cl", "hERG current change (%, negative = inhibition) at 10uM": -29.4},
      {"smiles": "CCN(CC(=O)NCc1ccc(Cl)cc1)C(=O)c1cc(OC)cc(OC)c1", "hERG current change (%, negative = inhibition) at 10uM": -48.4},
      {"smiles": "CCCc1cc(C(=O)Nc2ccccc2C(=O)OC)no1", "hERG current change (%, negative = inhibition) at 10uM": 7.76},
      {"smiles": "O=c1nccc(Nc2ccccc2)[nH]1", "hERG current change (%, negative = inhibition) at 10uM": 16.4},
      {"smiles": "CCCN1CCC(=O)N([C@H](CSc2ccc(OC)cc2)Cc2ccccc2)CC1", "hERG current change (%, negative = inhibition) at 10uM": -70.5},
      {"smiles": "CCCCc1ccc(N=N/C(C(=O)Nc2ccc(NC(C)=O)cc2OC)=C(/C)O)cc1", "hERG current change (%, negative = inhibition) at 10uM": -50.2},
      {"smiles": "Cc1cccc(/C=N/n2c(C)nnc2C)c1", "hERG current change (%, negative = inhibition) at 10uM": -0.651},
      {"smiles": "O=C(COc1ccc(Cl)cc1Cl)N1CCN(C(=O)c2ccco2)CC1", "hERG current change (%, negative = inhibition) at 10uM": 20.6},
      {"smiles": "Cc1ccc(S(=O)(=O)N2CCN(C(=O)c3ccc(-n4cncn4)c([N+](=O)[O-])c3)CC2)cc1C", "hERG current change (%, negative = inhibition) at 10uM": -72.7},
      {"smiles": "COCCCn1c(SCC(=O)Nc2nnc(C)s2)nnc1-c1ccoc1C", "hERG current change (%, negative = inhibition) at 10uM": 4.33},
      {"smiles": "Cc1ccc(C(=O)N/C(=C\\c2cccc([N+](=O)[O-])c2)C(=O)NC(Cc2ccccc2)C(=O)O)cc1", "note": "(stereo not shown)", "hERG current change (%, negative = inhibition) at 10uM": 15.3},
      {"smiles": "CCCCOC(=O)c1ccc(NC(=O)CSCc2n[nH]c(=O)[nH]2)cc1", "hERG current change (%, negative = inhibition) at 10uM": 1.91},
      {"smiles": "Cc1occc1C(=O)Nc1ccc2c(c1)OCO2", "hERG current change (%, negative = inhibition) at 10uM": -7.71},
      {"smiles": "CC1CCCC(C)N1CCCNC(=O)C(=O)Nc1ccc2nc3n(c(=O)c2c1)CCCCC3", "note": "(stereo not shown)", "hERG current change (%, negative = inhibition) at 10uM": 16.8},
      {"smiles": "C1=C(CCNc2ncnc3c2cnn3-c2ccccc2)CCCC1", "hERG current change (%, negative = inhibition) at 10uM": 8.79},
      {"smiles": "O=C(CCN1CCCCC1)N=Nc1c(O)[nH]c2ccccc12", "hERG current change (%, negative = inhibition) at 10uM": 11.3},
      {"smiles": "Cn1nc(C(F)(F)F)c(-c2cccc(C(F)(F)F)c2)c1NC(=O)c1cccnc1", "hERG current change (%, negative = inhibition) at 10uM": -6.76},
      {"smiles": "COC(=O)c1ccc(OCC(O)CN(CC(C)C)CC(C)C)cc1", "note": "(stereo not shown)", "hERG current change (%, negative = inhibition) at 10uM": -4.37},
      {"smiles": "Cc1cccc(NC(=O)c2ccc(-c3ccccc3[N+](=O)[O-])o2)c1", "hERG current change (%, negative = inhibition) at 10uM": -55.2},
      {"smiles": "COc1ccccc1C(=O)NCCC(=O)NCc1ccncc1", "hERG current change (%, negative = inhibition) at 10uM": -4.37},
      {"smiles": "CC1(C)NC(=O)N(CC(=O)N2CCN(c3ccc([N+](=O)[O-])cc3)CC2)C1=O", "hERG current change (%, negative = inhibition) at 10uM": -66.1},
      {"smiles": "Cc1ccc(OCC(=O)NCCc2c[nH]c3ccccc23)cc1", "hERG current change (%, negative = inhibition) at 10uM": 17.1}
    ]}
  ]
}
